Data: PubChem BioAssay AID720706 (Broad Institute, 2013)
Values joined by “and” are separate entries in the source; they are usually repeats but may differ in a detail not shown here. Identical values can stand only once. About 5,500 (1.6%) of roughly 350,000 compounds were called active.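 How the source made its calls: active means significant combined selectivity score with lowered wild-type GFP, culture density cut under 30%, mutant RFP and density less affected; inactive means any of these conditions unmet.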 What follows is part of a selection rich in actives, with near analogues and random picks from the rest.

Assay: GFP drop in mixed WT/humanized-ribosome E. coli culture – GFP/RFP fluorescence, OD600, single point, bacterial rRNA inhibitor project, primary screen (AID 720706)
Settings: E. coli WT GFP vs humanized-ribosome RFP mutants, 24 h; GFP signal change (wild-type ribosome): stronger effect = lower value, DMSO median 0, no signal -100; OD600 change: measured here: OD600 growth, DMSO median 0, no signal -100; RFP signal change: measured here: RFP humanized mutant strains, DMSO median 0, no signal -100, concentration not given here
For `O=C(Cc1ccc(Cl)cc1)NC(=S)Nc1ccccc1O`, the GFP signal change (wild-type ribosome) was 6.71% (inactive), the OD600 change was -1.88% and the RFP signal change was 5.02%.
With `CC(C)c1ccc(NC(=S)NC2CC3C=CC2C3)cc1` (stereo unspecified) the GFP signal change (wild-type ribosome) was -37.3% (inactive), the OD600 change was -66.8% and the RFP signal change was 0.867%.
With `CCC(=O)N1CCC2(CC1)CN(Cc1ccc(Cl)cc1)[C@@H](CO)c1[nH]c3cc(OC)ccc3c12` the GFP signal change (wild-type ribosome) was 0.255% (inactive), the OD600 change was -3.27% and the RFP signal change was 4.57%.
With `CCOc1ccc2nc(N(CCN(C)C)C(=O)c3ccc4ccccc4c3)sc2c1` the GFP signal change (wild-type ribosome) was -29.3% (active), the OD600 change was -1.85% and the RFP signal change was 4.17%.
For `O=C(COC(=O)C1CCCO1)Nc1nc(-c2ccc(F)cc2)cs1` (stereo unspecified), the GFP signal change (wild-type ribosome) was -5.81% (inactive), the OD600 change was -14.9% and the RFP signal change was -1.04%.
In the case of `Cc1nn(-c2ccccc2)c(C)c1/C=N/NC(=O)CSc1nc2ccccc2c(=O)n1-c1ccccc1`, the GFP signal change (wild-type ribosome) is reported as 14.9% (inactive), the OD600 change is reported as 17.7% and the RFP signal change is reported as -2.02%.
For `CCNC(=O)[C@H]1[C@H](CO)[C@H]2Cn3c(ccc(C4=CCCC4)c3=O)[C@@H]1N2S(=O)(=O)c1cn(C)cn1`, the GFP signal change (wild-type ribosome) was 2.88% (inactive), the OD600 change was 2.51% and the RFP signal change was -2.3%.
With `CC(C)(C)n1ncc2c(=O)n(Cc3ccc(Cl)cc3)cnc21` the GFP signal change (wild-type ribosome) was 1.17% (inactive), the OD600 change was 1.78% and the RFP signal change was -4.59%.
With `CC(C)=N/N=C1/NC(=O)C(Cc2ccccc2)S1` (stereo unspecified) the GFP signal change (wild-type ribosome) was 5.19% (inactive), the OD600 change was 0.06% and the RFP signal change was 4.42%.
With `CCc1ccc2nc(N(CCCN(C)C)C(=O)c3ccc4c(c3)OCCO4)sc2c1` the GFP signal change (wild-type ribosome) was -22.5% (active), the OD600 change was -7.47% and the RFP signal change was 6.9%.
For `O=C(NCCCN1CCN(c2ccc(F)cc2)CC1)Nc1ccc([N+](=O)[O-])cc1`, the GFP signal change (wild-type ribosome) was -23.1% (active), the OD600 change was -16.1% and the RFP signal change was 9.67%.
In the case of `Cc1[nH]n(C)c(=O)c1C(=O)c1c(-c2c(Cl)cccc2Cl)noc1C`, the GFP signal change (wild-type ribosome) is reported as 23.4% (inactive), the OD600 change is reported as 10.3% and the RFP signal change is reported as 1.84%.
In the case of `CCn1ccnc1CN(C)C(=O)c1cc(COc2ccc(Cl)cc2OC)on1`, the GFP signal change (wild-type ribosome) is reported as 2.1% (inactive), the OD600 change is reported as 0.213% and the RFP signal change is reported as -1.68%.
In the case of `CC(=O)N1CCC(N(C(=O)Nc2ccc(Cl)cc2)C(C)C)CC1`, the GFP signal change (wild-type ribosome) is reported as -25.5% (active), the OD600 change is reported as -18% and the RFP signal change is reported as -0.55%.
With `C[C@H](CO)N1C[C@H](C)[C@H](CN(C)C(=O)C2CC2)Oc2ncc(C#Cc3ccccc3)cc2C1=O` the GFP signal change (wild-type ribosome) was -0.859% (inactive), the OD600 change was 2.9% and the RFP signal change was -0.79%.
For `CC(=O)N1C[C@@H]2C(c3ccccc3)[C@H](C1)N2Cc1ccc(F)cc1` (stereo partly specified), the GFP signal change (wild-type ribosome) was -7.42% (inactive) and -0.918% (inactive), the OD600 change was -6.55% and 0.0005% and the RFP signal change was 2.17% and -0.988%.
With `C[C@H](CO)N1C[C@H](C)[C@H](CN(C)C(=O)C2CCOCC2)Oc2ncc(C#Cc3ccccc3F)cc2C1=O` the GFP signal change (wild-type ribosome) was 4.96% (inactive), the OD600 change was 16.6% and the RFP signal change was -0.455%.
In the case of `CCC(=O)Nc1ccc2c(c1)C(=O)N(C)[C@H]1CC[C@H](CC(=O)NCC3CCCCC3)O[C@H]1CO2`, the GFP signal change (wild-type ribosome) is reported as -0.704% (inactive), the OD600 change is reported as -0.374% and the RFP signal change is reported as -0.863%.
In the case of `CCc1ccc(NC(=O)N2CCc3ccccc3C2)cc1`, the GFP signal change (wild-type ribosome) is reported as -10.5% (inactive), the OD600 change is reported as -10.6% and the RFP signal change is reported as -3.21%.
With `Cc1cccc(CNS(=O)(=O)c2ccc(-c3cnc(C4CC4)o3)cc2)c1` the GFP signal change (wild-type ribosome) was -28.7% (active), the OD600 change was -23% and the RFP signal change was -6.22%.
In the case of `Cc1c(C(=O)NCCN2CCOCC2)sc2nc(-c3ccc(F)cc3)cn12`, the GFP signal change (wild-type ribosome) is reported as -16.9% (active), the OD600 change is reported as -2.55% and the RFP signal change is reported as 3.25%.
In the case of `CCCN(C)C[C@@H]1Oc2ncc(-c3ccccc3F)cc2C(=O)N([C@@H](C)CO)C[C@@H]1C`, the GFP signal change (wild-type ribosome) is reported as 9.44% (inactive), the OD600 change is reported as 19.7% and the RFP signal change is reported as -1.32%.
With `COc1ccc(C(=O)CC(=O)c2ccc(C)cc2)c(O)c1` the GFP signal change (wild-type ribosome) was -49% (inactive), the OD600 change was -75.2% and the RFP signal change was -24.9%.
With `CCCNC(=O)N1CC2(C1)CN(Cc1cccc(F)c1)[C@@H](CO)c1[nH]c3cc(OC)ccc3c12` the GFP signal change (wild-type ribosome) was 0.104% (inactive), the OD600 change was 3.77% and the RFP signal change was 0.338%.
In the case of `CCCNC(=O)c1cc2c(c(-c3cccc(-c4ccc(F)cc4)c3)n1)[C@@H](CCO)N([S@](=O)C(C)(C)C)C2`, the GFP signal change (wild-type ribosome) is reported as -7.84% (inactive), the OD600 change is reported as -6.59% and the RFP signal change is reported as 26.4%.
With `Cc1cccc(OCCC(=O)Nc2ccccc2C(N)=O)c1` the GFP signal change (wild-type ribosome) was -0.179% (inactive), the OD600 change was -10.5% and the RFP signal change was 0.55%.
In the case of `CCOc1ccccc1CNS(=O)(=O)c1cc(-c2cc(C)no2)ccc1C`, the GFP signal change (wild-type ribosome) is reported as -6.17% (inactive), the OD600 change is reported as -29.1% and the RFP signal change is reported as -15.4%.
In the case of `O=C(Nc1ccc(Cl)cc1)C1c2cccc[n+]2CC(=O)N1Cc1ccc2c(c1)OCO2` (stereo unspecified), the GFP signal change (wild-type ribosome) is reported as 4.36% (inactive), the OD600 change is reported as 0.665% and the RFP signal change is reported as -2.94%.
In the case of `O=S1(=O)c2ccc(Br)cc2-n2nncc2CN1Cc1cccc(Cl)c1`, the GFP signal change (wild-type ribosome) is reported as -5.88% (inactive), the OD600 change is reported as -16.9% and the RFP signal change is reported as -5.12%.
For `O=C(NCCS(=O)(=O)N1CCN(c2ccccc2)CC1)c1cc(=O)c2ccccc2o1`, the GFP signal change (wild-type ribosome) was 1.78% (inactive), the OD600 change was 2.38% and the RFP signal change was -0.491%.
In the case of `COc1ccc2c3c(n(C)c2c1)[C@@H](CO)NCC31CN(S(=O)(=O)c2cccc(C)c2)C1`, the GFP signal change (wild-type ribosome) is reported as -1.82% (inactive), the OD600 change is reported as -19.1% and the RFP signal change is reported as 1.9%.
With `O=C(c1ccncc1)N1CC(=O)N2[C@H](CO)[C@H](c3ccc(-c4ccccc4F)cc3)[C@@H]2C1` the GFP signal change (wild-type ribosome) was 3.75% (inactive), the OD600 change was -1.79% and the RFP signal change was -0.215%.
With `CCNC(=O)[C@@H]1[C@@H](CO)[C@@H]2Cn3c(ccc(C4=CCCCC4)c3=O)[C@@H]2N1Cc1ccccc1F` the GFP signal change (wild-type ribosome) was 1.16% (inactive), the OD600 change was -2.39% and the RFP signal change was 5.54%.
With `CN1C(=O)c2cc(NC(=O)c3ccccc3)ccc2OC[C@H]2O[C@@H](CC(=O)O)CC[C@@H]21` the GFP signal change (wild-type ribosome) was 2.79% (inactive), the OD600 change was 3.92% and the RFP signal change was -0.251%.
In the case of `COc1ccc(C2/C(=C(/O)c3ccccc3)C(=O)C(=O)N2C)c(OC)c1` (stereo unspecified), the GFP signal change (wild-type ribosome) is reported as -2.38% (inactive), the OD600 change is reported as 2.38% and the RFP signal change is reported as -3.31%.
With `O=C(NC1CCC1)[C@@H]1[C@@H](CO)[C@@H]2Cn3c(ccc(/C=C/c4ccccc4)c3=O)[C@@H]2N1Cc1ccncc1` the GFP signal change (wild-type ribosome) was -9.73% (inactive), the OD600 change was -7.87% and the RFP signal change was 7.36%.
In the case of `CCC(=O)N1CC(=O)N2[C@H](CO)[C@@H](c3ccc(-c4ccc(C(=O)N(C)C)cc4)cc3)[C@H]2C1`, the GFP signal change (wild-type ribosome) is reported as 4.58% (inactive), the OD600 change is reported as 2.18% and the RFP signal change is reported as -2.34%.
